The values below come from PubChem BioAssay.

Molecules are shown by their SMILES. Several values for one entry are separate records, joined by “and”; a condition that tells them apart may be missing. Equal values may be shown once. Unmarked numbers belong to inactive results. No rule for the calls is given here.

For this test, the system named is Aerobactin synthetase IucA (Klebsiella pneumoniae hvKP1). The test is described as follows: Biochemical IucA enzyme inhibition primary screen of the Spectrum library (AID 1346200).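 Also: 100% = wells without compound and 0% = wells lacking enzyme.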 The settings on record: malachite green pyrophosphate, A620, at 8 µM, hits give low values.
Take `O=C1C=CC2=C3c4cc(O)c(O)cc4C[C@@]3(O)COC2=C1`: the activity remaining was 120%.

`O=c1c(-c2ccc(O)cc2)coc2c(C3O[C@H](CO)[C@@H](O)[C@H](O)[C@H]3O)c(O)ccc12` (stereo not given in full): the activity remaining is 105%.

Regarding `COc1ccc(C(=O)O)c(O)c1OC`, the activity remaining is 93.8%.

Regarding `CN(C)CCc1c[nH]c2ccc(Cn3cncn3)cc12`, the activity remaining is 102%.

Consider `Cc1cccc(Nc2ccccc2C(=O)O)c1C`, for which the activity remaining is 111%.

In the case of `CCCN(CCC)S(=O)(=O)c1ccc(C(=O)O)cc1`, the activity remaining was 93.6%.

Consider `Cc1cc2nc3c(=O)[nH]c(=O)nc-3n(CC(O)C(O)C(O)CO)c2cc1C` (stereo not given), for which the activity remaining was 106%.

Regarding `CC(C)=CCc1c2c(c3occ(-c4ccc(O)cc4)c(=O)c3c1O)C=CC(C)(C)O2`, the activity remaining is 99.3%.

In the case of `C=CCCCCCCCCCCCc1ccco1`, the activity remaining is 99.3%.

With `C=CCSCC1Nc2cc(Cl)c(S(N)(=O)=O)cc2S(=O)(=O)N1` (stereo not given), the activity remaining was 91.6%.

Regarding `CC(=O)c1cc2c(cc1O)OC(C)(C)C=C2`, the activity remaining is 96.6%.

Turning to `Oc1cc(O)c2c(c1)O[C@H](c1cc(O)c(O)c(O)c1)[C@H](O)C2`, the activity remaining is 116%.

For `CCCCC(=O)O[C@]1(C(=O)CO)[C@@H](C)CC2C3CCC4=CC(=O)C=C[C@]4(C)[C@@]3(F)C(O)C[C@@]21C` (stereo not given in full), the activity remaining is 121%.

Take `CCCCCCCCNC(C)C(O)c1ccc(SC(C)C)cc1` (stereo not given): the activity remaining was 114%.

Consider `CC1(C)S[C@@H]2[C@H](NC(=O)[C@H](NC(=O)N3CCNC3=O)c3ccccc3)C(=O)N2C1C(=O)O` (stereo not given in full), for which the activity remaining was 95.7%.

As to `NC(N)=O`, the activity remaining is 91.3%.

As to `CCOc1ccc(C(=O)c2ccc(OC)c(O)c2O)cc1`, the activity remaining is 109%.

For the molecule `CN(Cc1cc(Br)cc(Br)c1N)C1CCCCC1`, the activity remaining is 112%.

Turning to `CN(Cc1cnc2nc(N)nc(N)c2n1)c1ccc(C(=O)NC(CCC(=O)O)C(=O)O)cc1` (stereo not given), the activity remaining was 121%.

In the case of `OCC(S)CS` (stereo not given), the activity remaining is 91.4%.

For `CCC(=O)NCC[C@@H]1CCc2ccc3c(c21)CCO3`, the activity remaining was 120%.

`OCC(O)C(O)C(O)CO` (stereo not given): the activity remaining was 112% and 92.5%.

For `Cc1noc(NS(=O)(=O)c2ccc(N)cc2)c1C`, the activity remaining was 117%.

Turning to `O=C(O)CN1C(=O)c2cccc3cccc(c23)C1=O`, the activity remaining was 111%.

As to `CC(=O)O[C@H]1CC[C@]2(C)C3=CC(=O)[C@@]4(C)C(C[C@@H]5OC6(OCC(C)CC6Br)[C@@H](C)[C@@H]54)C3CC[C@H]2C1` (stereo not given in full), the activity remaining is 117%.

With `c1ccc(-c2ccc(C(c3ccccc3)n3ccnc3)cc2)cc1` (stereo not given), the activity remaining is 111%.

As for `COc1c(C(C)C)oc2cc3oc(=O)ccc3cc12`, the activity remaining is 102%.

`CCN1C[C@]2(OC(=O)c3ccccc3NC(C)=O)CCC(OC)[C@]34C1[C@H](CC23)[C@@]1(O)CC(OC)[C@H]2CC4C1(O)[C@H]2OC` (stereo not given in full): the activity remaining is 95.9%.

For the molecule `COc1cc(/C=C/C(=O)O)ccc1O`, the activity remaining is 100%.

Turning to `CCCCCC1C(=O)CCC1CC(=O)O` (stereo not given), the activity remaining was 93.2%.

`COc1cc(O)c2c(c1)C(=O)c1cc(C)cc(O)c1C2=O`: the activity remaining is 97.7%.

For the molecule `NC(=O)c1cc[n+](CC2=C(C(=O)O)N3C(=O)C(NC(=O)C(c4ccccc4)S(=O)(=O)[O-])C3SC2)cc1` (stereo not given), the activity remaining was 117%.

Regarding `CC(C)=CCCC1(C)C=Cc2c(O)c3c(c(CC=C(C)C)c2O1)OC12C(=CCCC1C(C)(C)O[C@@]2(C/C=C(\C)C(=O)O)C(=O)O)C3=O` (stereo not given in full), the activity remaining was 116%.

Take `COc1cc2c(cc1-c1coc3c4c(c(OC)cc3c1=O)OC(C)(C)C=C4)OCO2`: the activity remaining was 110%.

On to `CN1C(C)(C)CCCC1(C)C`, for which the activity remaining was 82.7%.

In the case of `CCc1ccc(CCOc2ccc(CC3SC(=O)NC3=O)cc2)nc1` (stereo not given), the activity remaining is 120%.

On to `Cc1coc2c1C(=O)C(=O)c1c-2ccc2c1CCCC2(C)C`, for which the activity remaining is 103%.

Take `C1CNCCN1`: the activity remaining is 120%.

`Cc1ccc(O)cc1`: the activity remaining was 102%.

Take `O=C(O)c1ccc(S(=O)(=O)N(Cl)Cl)cc1`: the activity remaining was 113%.
